Potency estimated from few doses data for 12 molecules are collected here from paper PMC11062922 (Nature Chemical Biology, 2023).

What all share (set-up): species or system human, MV4-11 + K-562 + COLO205 + SK-N-BE2 + OVCAR-8
The subject of one test is T1, DJA1.
T1 construct: gene DNAJA1
Conditions: read-out: apparent Kd, n = 1.

A further test concerns GSK3A. Conditions: read-out: apparent Kd, compound concentrations: 100 nM and 1000 nM (sheet 'Samples'), n = 1.
The next test has as its system GSK3B. To be noted: read-out: apparent Kd, compound concentrations: 100 nM and 1000 nM (sheet 'Samples'), n = 1.
For the next test, the system named is HSP90AA1. To be noted: read-out: apparent Kd; compound concentrations: 100 nM and 1000 nM (sheet 'Samples'), CATDS: 5.4644283651895102E-2; n = 1.
A further test relates to HSPE1. To be noted: read-out: apparent Kd; compound concentrations: 100 nM and 1000 nM (sheet 'Samples'), CATDS: 7.3409549069479094E-2; n = 1.
The test system of another test is ICK. Conditions: read-out: apparent Kd; compound concentrations: 100 nM and 1000 nM (sheet 'Samples'), CATDS: 5.6639320482966701E-2; n = 1.
Another test has as its system PGK1. To be noted: read-out: apparent Kd; compound concentrations: 100 nM and 1000 nM (sheet 'Samples'), CATDS: 0.319923610407498; n = 1.
In another test the test system is PKM. To be noted: read-out: apparent Kd; compound concentrations: 100 nM and 1000 nM (sheet 'Samples'), CATDS: 5.66229333393235E-2; n = 1.
Another test has as its system PRKCA. Conditions: read-out: apparent Kd; compound concentrations: 100 nM and 1000 nM (sheet 'Samples'), CATDS: 8.5059417421235906E-2; n = 1.
The test system of a further test is PRKCB. To be noted: read-out: apparent Kd; compound concentrations: 100 nM and 1000 nM (sheet 'Samples'), CATDS: 6.0874586242987201E-2; n = 1.
The test system of a further test is PRKCD. To be noted: read-out: apparent Kd; compound concentrations: 100 nM and 1000 nM (sheet 'Samples'), CATDS: 9.6711614393648698E-2; n = 1.
Another test has as its system RPS6KA6. Conditions: read-out: apparent Kd; compound concentrations: 100 nM and 1000 nM (sheet 'Samples'), CATDS: 9.9145612858777904E-2; n = 1.
The next test relates to TESK1. To be noted: read-out: apparent Kd; compound concentrations: 100 nM and 1000 nM (sheet 'Samples'), CATDS: 5.61870576543727E-2; n = 1.
The subject of another test is DHCR24. To be noted: read-out: apparent Kd, n = 1.
The subject of a further test is EIF5B. Conditions: read-out: apparent Kd; compound concentrations: 100 nM and 1000 nM (sheet 'Samples'), CATDS: 0.317916944834297; n = 1.
A further test deals with TOP2B. Conditions: read-out: apparent Kd; compound concentrations: 100 nM and 1000 nM (sheet 'Samples'), CATDS: 0.32838798877743502; n = 1.
A further test deals with DDR2. Conditions: read-out: apparent Kd; compound concentrations:100 nM and 1000 nM (sheet 'Samples'); n = 1.
The subject of another test is PDGFRB. Conditions: read-out: apparent Kd; compound concentrations:100 nM and 1000 nM (sheet 'Samples'); n = 1.
A further test concerns EGFR. Conditions: read-out: apparent Kd; compound concentrations: 100 nM and 1000 nM (sheet 'Samples'), CATDS: 1; n = 1.
Another test has as its system MCM5. Conditions: read-out: apparent Kd; compound concentrations:100 nM and 1000 nM (sheet 'Samples'); n = 1.
The test system of a further test is ILK. Conditions: read-out: apparent Kd; compound concentrations: 100 nM and 1000 nM (sheet 'Samples'), CATDS: 0.13612875725697299; n = 1.
A further test concerns NQO2. To be noted: read-out: apparent Kd; compound concentrations: 100 nM and 1000 nM (sheet 'Samples'), CATDS: 0.173411525016403; n = 1.
In the next test the test system is PDXK. To be noted: read-out: apparent Kd, compound concentrations: 100 nM and 1000 nM (sheet 'Samples'), n = 1.
In the next test the test system is TGFBR1. Conditions: read-out: apparent Kd; compound concentrations:100 nM and 1000 nM (sheet 'Samples'); n = 1.
The next test has as its system PIK3CB. To be noted: read-out: apparent Kd; compound concentrations: 100 nM and 1000 nM (sheet 'Samples'), CATDS: 0.79841434313068305; n = 1.
The next test has as its system DYRK1A. To be noted: read-out: apparent Kd; compound concentrations:100 nM and 1000 nM (sheet 'Samples'); n = 1.
The test system of another test is EIF2AK1. To be noted: read-out: apparent Kd; compound concentrations:100 nM and 1000 nM (sheet 'Samples'); n = 1.
The next test concerns IRAK3. Conditions: read-out: apparent Kd; compound concentrations:100 nM and 1000 nM (sheet 'Samples'); n = 1.
In the next test the test system is OPA1. Conditions: read-out: apparent Kd; compound concentrations:100 nM and 1000 nM (sheet 'Samples'); n = 1.
The test system of a further test is PIK3CD. To be noted: read-out: apparent Kd; compound concentrations:100 nM and 1000 nM (sheet 'Samples'); n = 1.
The subject of another test is DYNC1LI1. To be noted: read-out: apparent Kd; compound concentrations:100 nM and 1000 nM (sheet 'Samples'); n = 1.
The subject of the next test is GALK1. To be noted: read-out: apparent Kd; compound concentrations:100 nM and 1000 nM (sheet 'Samples'); n = 1.
The next test has as its system MAP3K1. Conditions: read-out: apparent Kd; compound concentrations:100 nM and 1000 nM (sheet 'Samples'); n = 1.
Another test concerns MAP4K5. Conditions: read-out: apparent Kd; compound concentrations:100 nM and 1000 nM (sheet 'Samples'); n = 1.
Another test concerns NUAK2. To be noted: read-out: apparent Kd; compound concentrations:100 nM and 1000 nM (sheet 'Samples'); n = 1.
The test system of the next test is SLK. Conditions: read-out: apparent Kd; compound concentrations:100 nM and 1000 nM (sheet 'Samples'); n = 1.
The subject of a further test is STK10. To be noted: read-out: apparent Kd; compound concentrations:100 nM and 1000 nM (sheet 'Samples'); n = 1.
Setting [1] is: compound concentrations:100 nM and 1000 nM (sheet 'Samples').

Where two headings read alike, the source gives them in different places.

For `Cn1cc(C2=C(c3cn(CCN)c4ccccc34)C(=O)NC2=O)c2ccccc21` [RO0318045-000], the potency estimated from few doses in the test with DJA1 (compound concentrations: 100 nM and 1000 nM (sheet 'Samples'), CATDS: 6.3500397257876304E-2) was 1160 nM; in the test with GSK3A (CATDS: 0.123144126228622), 269 nM; in the test with GSK3B (CATDS: 0.119624186553648) it was 283 nM; with HSP90AA1, 1910 nM; in the test with HSPE1, 782 nM; with ICK, 1670 nM. For the same molecule, the potency estimated from few doses in the test on PGK1 was 63.9 nM; in the test on PKM it was 1680 nM; in the test with PRKCA, 554 nM; with PRKCB, 1320 nM; in the test with PRKCD it was 423 nM; with RPS6KA6, 403 nM. For the same molecule, the potency estimated from few doses with TESK1 is 1720 nM.
Turning to `Cc1ccc(NC(=O)Nc2ccc(Cl)cc2)cc1-c1ccc(C(=O)Nc2ccncc2)cc1` [GSK1398472A], the potency estimated from few doses in the test on DHCR24 (compound concentrations: 100 nM and 1000 nM (sheet 'Samples'), CATDS: 0.35595473001681699) was 1500 nM; in the test on EIF5B it was 1880 nM; with TOP2B it was 1750 nM.
For `O=C(Nc1ccccc1)Nc1cccc(Oc2ccc3nccn3n2)c1` [TPKI-39], the potency estimated from few doses with DDR2 was 732 nM; in the test with PDGFRB it was 853 nM.
Take `Nc1ccc(C#Cc2cncnc2Nc2ccc(OCc3cccc(F)c3)c(Cl)c2)cc1` [GW659893X]: the potency estimated from few doses in the test with EGFR was 404 nM.
In the case of `O=C1NC(=O)C(N2CCc3ccccc32)=C1c1cccc(Cl)c1` [SB-408010], the potency estimated from few doses in the test on DHCR24 (setting [1]) is 1900 nM; in the test with MCM5, 1580 nM.
Consider `Cn1cc(C2=C(c3cn(C)c4ncccc34)C(=O)NC2=O)c2ccccc21` [RO0271528-000], for which the potency estimated from few doses in the test with DJA1 (compound concentrations: 100 nM and 1000 nM (sheet 'Samples'), CATDS: 0.169109962216623) was 1330 nM; with GSK3A (CATDS: 0.18190367371529301) it was 1150 nM; in the test on GSK3B (CATDS: 0.17248189014097001), 1280 nM; in the test with ILK, 2170 nM; in the test with NQO2, 1260 nM; in the test with PDXK (CATDS: 0.17608898897019801), 1230 nM.
Regarding `Clc1ccc(-c2cc(-c3c[nH]nc3-c3ccccn3)ccn2)cc1` [GW681251X], the potency estimated from few doses was 843 nM in the test with DJA1 (setting [1]) and 856 nM with TGFBR1.
Consider `Cc1c(Cn2c3ccccc3n3c(=O)cc(N4CCOCC4)nc23)cccc1C(F)(F)F` [GSK2306394A], for which the potency estimated from few doses with DJA1 (compound concentrations: 100 nM and 1000 nM (sheet 'Samples'), CATDS: 0.30097601497631998) is 653 nM; in the test with PDXK (CATDS: 0.22598902737403401), 1920 nM; with PIK3CB it was 66.7 nM.
`Cl.c1ccc(Cn2ccc3cc(Nc4ncnc5ccccc45)ccc32)cc1` [GW275568A]: the potency estimated from few doses in the test on EGFR is 82.9 nM.
Same read-out and setting: under `Cl.c1ccc(Cn2ncc3cc(Nc4ncnc5ccccc45)ccc32)cc1` [GW273749A] stands 25.4 nM.
Turning to `COc1ccc(-c2oc3ncnc(N)c3c2-c2ccc(OC)cc2)cc1` [SB-589132], the potency estimated from few doses in the test with DYRK1A is 1950 nM; with EIF2AK1, 2270 nM; in the test on IRAK3, 1120 nM; with OPA1, 1860 nM; with PIK3CD, 151 nM.
Consider `C[C@@H](Oc1cc(-n2cnc3cc(-c4ccncc4)ccc32)sc1C(N)=O)c1ccccc1Cl` [GSK479719A], for which the potency estimated from few doses in the test on DYNC1LI1 was 1560 nM; in the test with GALK1, 986 nM; in the test with MAP3K1, 91.2 nM; with MAP4K5, 2270 nM; in the test with NUAK2, 1160 nM; in the test on SLK it was 510 nM. In addition, the potency estimated from few doses in the test on STK10 was 142 nM.
